# In PubChem BioAssay (NCATS):
# “And” between values parts separate entries of the source, which are not always exact repeats. Equal values may be shown once. Inconclusive results are not listed. Entries that show only a call come without a potency. Some structures have more than one record in an assay (separate samples or runs), and their calls can disagree. The source made the active and inactive calls. Calls come from the whole dose curve; as a rule, active = well fitted curve in the direction sought with a large enough effect; inconclusive = small, poorly fitted or top-dose-only effect, or another doubt; inactive = no such curve, though single readings can be large; an effect the other way counts as inactive or inconclusive.
# Experiments:
# [1] = molecular target: Papain (Carica papaya) (UniProt P00784); test: Primary qHTS assay for inhibitors of the protease papain (AID 1645873);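 note: papain turnover of Z-FR-AMC read as the AMC fluorescence gain over 10 min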; note: potency is the fitted concentration of half-maximal effect
# Papain (Carica papaya), sequence (P00784 whole entry, looked up, the tested form may be a part): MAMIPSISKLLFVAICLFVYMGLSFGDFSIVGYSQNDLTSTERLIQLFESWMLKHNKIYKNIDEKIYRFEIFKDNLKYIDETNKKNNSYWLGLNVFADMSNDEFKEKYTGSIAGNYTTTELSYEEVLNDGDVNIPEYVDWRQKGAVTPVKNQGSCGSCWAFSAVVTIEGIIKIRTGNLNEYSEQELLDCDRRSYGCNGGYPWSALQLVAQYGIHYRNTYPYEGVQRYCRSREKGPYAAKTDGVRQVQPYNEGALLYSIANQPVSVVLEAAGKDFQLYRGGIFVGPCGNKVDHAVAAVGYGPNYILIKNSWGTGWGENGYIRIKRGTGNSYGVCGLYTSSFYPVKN
# [2] = Primary qHTS for inhibitors of nuclear receptor binding SET domain protein 2 (NSD2) in an isogenic RCH-ACV NSD2 p.E1099K mutant (9B) (AID 1645876); note: nearly all actives have a fitted effect of over 70% in size; note: potency is the fitted concentration of half-maximal effect
# [3] = Primary qHTS for inhibitors of nuclear receptor binding SET domain protein 2 (NSD2) in an RCH-ACV wild type WT cells (2C) (AID 1645877); note: nearly all actives have a fitted effect of over 70% in size; note: potency is the fitted concentration of half-maximal effect
# [4] = molecular target: Rap guanine nucleotide exchange factor 3 (Homo sapiens) (UniProt O95398); test: Confirmatory qHTS for agonist of cAMP-regulated guanine nucleotide exchange factor 3 (EPAC1) (AID 1645881);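 note: EPAC1 catalysed release of BODIPY-GDP from Rap1B seen as fluorescence loss; nearly all actives have a fitted effect of over 75% in size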
# Rap guanine nucleotide exchange factor 3 (Homo sapiens), sequence (O95398 whole entry, looked up): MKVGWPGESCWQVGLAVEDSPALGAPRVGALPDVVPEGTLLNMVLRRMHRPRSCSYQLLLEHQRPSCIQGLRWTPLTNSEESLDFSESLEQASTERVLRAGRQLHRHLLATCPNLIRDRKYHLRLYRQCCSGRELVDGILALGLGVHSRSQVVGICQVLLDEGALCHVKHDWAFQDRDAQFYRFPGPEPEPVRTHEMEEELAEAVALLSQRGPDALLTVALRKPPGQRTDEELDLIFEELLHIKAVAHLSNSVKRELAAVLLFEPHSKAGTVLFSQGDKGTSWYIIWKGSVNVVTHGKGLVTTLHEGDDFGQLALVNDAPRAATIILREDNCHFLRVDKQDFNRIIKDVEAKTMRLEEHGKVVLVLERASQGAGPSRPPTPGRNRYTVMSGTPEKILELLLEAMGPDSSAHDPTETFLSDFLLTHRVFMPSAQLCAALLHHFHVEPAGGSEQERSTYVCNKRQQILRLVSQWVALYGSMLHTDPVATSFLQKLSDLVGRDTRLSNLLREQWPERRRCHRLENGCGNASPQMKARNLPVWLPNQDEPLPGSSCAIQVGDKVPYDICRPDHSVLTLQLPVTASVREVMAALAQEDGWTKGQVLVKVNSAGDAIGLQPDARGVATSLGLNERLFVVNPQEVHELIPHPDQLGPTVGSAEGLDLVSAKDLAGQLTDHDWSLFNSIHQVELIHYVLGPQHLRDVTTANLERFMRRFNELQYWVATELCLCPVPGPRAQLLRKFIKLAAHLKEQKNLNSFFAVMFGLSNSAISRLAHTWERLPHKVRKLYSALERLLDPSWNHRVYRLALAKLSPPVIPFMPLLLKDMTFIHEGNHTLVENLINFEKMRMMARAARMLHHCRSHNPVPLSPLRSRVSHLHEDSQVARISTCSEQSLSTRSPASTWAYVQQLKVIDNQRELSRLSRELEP
# [5] = molecular target: Rap guanine nucleotide exchange factor 4 (Homo sapiens) (UniProt Q8WZA2); test: Confirmatory qHTS for agonist of cAMP-regulated guanine nucleotide exchange factor 4 (EPAC2) (AID 1645884);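 note: nucleotide exchange releases bodipy-GDP from Rap1 and this lowers its fluorescence; nearly all actives have a fitted effect of over 65% in size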
# Rap guanine nucleotide exchange factor 4 (Homo sapiens), sequence (Q8WZA2 whole entry, looked up): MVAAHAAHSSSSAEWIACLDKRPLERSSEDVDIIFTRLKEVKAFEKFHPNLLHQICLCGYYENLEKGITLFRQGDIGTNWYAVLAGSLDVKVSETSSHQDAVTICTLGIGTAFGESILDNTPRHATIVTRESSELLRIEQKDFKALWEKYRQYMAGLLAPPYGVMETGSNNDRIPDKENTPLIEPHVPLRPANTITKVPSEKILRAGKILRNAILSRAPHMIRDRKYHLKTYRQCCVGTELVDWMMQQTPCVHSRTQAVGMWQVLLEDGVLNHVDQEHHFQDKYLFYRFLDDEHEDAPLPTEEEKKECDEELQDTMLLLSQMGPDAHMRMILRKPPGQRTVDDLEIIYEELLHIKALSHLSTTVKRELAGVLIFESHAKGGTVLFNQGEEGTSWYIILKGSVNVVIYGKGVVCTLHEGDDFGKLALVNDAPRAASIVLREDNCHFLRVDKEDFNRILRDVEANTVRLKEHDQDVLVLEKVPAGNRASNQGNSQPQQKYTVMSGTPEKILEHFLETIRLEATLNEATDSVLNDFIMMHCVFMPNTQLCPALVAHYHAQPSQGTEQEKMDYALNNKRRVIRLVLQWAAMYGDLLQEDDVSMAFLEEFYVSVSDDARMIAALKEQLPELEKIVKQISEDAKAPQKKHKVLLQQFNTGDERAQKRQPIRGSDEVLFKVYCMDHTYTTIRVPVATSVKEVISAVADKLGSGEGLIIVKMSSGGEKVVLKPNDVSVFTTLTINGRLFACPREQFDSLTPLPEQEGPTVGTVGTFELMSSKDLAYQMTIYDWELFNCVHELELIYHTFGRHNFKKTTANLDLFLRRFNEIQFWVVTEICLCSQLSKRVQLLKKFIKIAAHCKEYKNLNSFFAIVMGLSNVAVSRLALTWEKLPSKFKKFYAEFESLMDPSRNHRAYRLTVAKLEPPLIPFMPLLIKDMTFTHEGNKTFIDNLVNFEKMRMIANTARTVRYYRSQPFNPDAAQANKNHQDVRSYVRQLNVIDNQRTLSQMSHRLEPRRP
# [6] = molecular target: Rap guanine nucleotide exchange factor 4 (Homo sapiens) (UniProt Q8WZA2); test: Confirmatory qHTS for antagonist of cAMP-regulated guanine nucleotide exchange factor 4 (EPAC2) (AID 1645885); note: potency is the fitted concentration of half-maximal effect; nearly all actives have a fitted effect of over 25% in size
# [7] = molecular target: Rap guanine nucleotide exchange factor 3 (Homo sapiens) (UniProt O95398); test: Confirmatory qHTS for antagonist of cAMP-regulated guanine nucleotide exchange factor 3 (EPAC1) (AID 1645880); note: nearly all actives have a fitted effect of over 55% in size
# How it was run: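 Nucleotide exchange uses 100 nM EPAC1, 250 nM RAP1B-BODIPY-GDP and 50 uM GDP, with compounds in a concentration-titration series. After 5 min at room temperature, fluorescence (480 nm ex/540 nm em) is read every 5 min for 30 min. Data are normalized to control ATA and DMSO.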
smiles,measurement,setting,value
NCC1(CC(=O)O)CCCCC1,Potency,[1],inactive
same,Potency,[2],inactive
same,Potency,[3],inactive
Cc1ccc(S(=O)(=O)N[C@@H](CCCCN)C(=O)CCl)cc1,Potency,[1],14.1 µM (active)
same,Potency,[3],inactive
O=c1[nH]c2ccccc2n1CCCN1CCC(n2c(=O)[nH]c3cc(Cl)ccc32)CC1,Potency,[1],inactive
same,Potency,[3],20.9 µM (active)
Cc1ncc(CNC(=O)N(CCCl)N=O)c(N)n1,Potency,[1],inactive
same,Potency,[2],inactive
same,Potency,[3],inactive
Clc1ccc(CCC(Cn2ccnc2)Sc2c(Cl)cccc2Cl)cc1 (configuration not stated),Potency,[2],18.8 µM (active) and 18.6 µM (active)
same,Potency,[3],11.9 µM (active) and 20.9 µM (active)
C=C1CC[C@@]2(O)[C@H]3Cc4ccc(O)c5c4[C@@]2(CCN3CC2CC2)[C@H]1O5,Potency,[2],inactive
same,Potency,[3],inactive
C[C@]12CCC(=O)C(O)=C1CC[C@@H]1[C@@H]2CC[C@]2(C)C(=O)CC[C@@H]12,Potency,[2],inactive
same,Potency,[3],inactive
Oc1cccc2cccnc12,Potency,[2],15.4 µM (active) and inactive
same,Potency,[3],34.4 µM (active) and inactive
O=C(O)c1ccc2[nH]cc(CCCCN3CC=C(c4ccccc4)CC3)c2c1,Potency,[2],inactive
same,Potency,[3],inactive
C[C@]12C/C(=C/O)C(=O)C[C@@H]1CC[C@@H]1[C@@H]2CC[C@@]2(C)[C@H]1CC[C@]2(C)O,Potency,[2],13.3 µM (active)
same,Potency,[3],23.7 µM (active)
CC[N+]1(C)CCCC(OC(=O)C(O)(c2ccccc2)c2ccccc2)C1 (configuration not stated),Potency,[2],inactive
same,Potency,[3],inactive
O=P1(NCCCl)OCCCN1CCCl (configuration not stated),Potency,[2],inactive
same,Potency,[3],inactive
Cn1cc(C2=C(c3cn(C4CCN(Cc5ccccn5)CC4)c4ccccc34)C(=O)NC2=O)c2ccccc21,Potency,[2],inactive and 16.4 µM (active)
same,Potency,[3],inactive
CCN(CC)CCOC(=O)C(O)(c1ccccc1)c1ccccc1,Potency,[2],inactive
same,Potency,[3],inactive
CO[C@]12CC[C@@]3(C[C@@H]1[C@](C)(O)C(C)(C)C)[C@@H]1Cc4ccc(O)c5c4[C@@]3(CCN1CC1CC1)[C@H]2O5,Potency,[2],6.05 µM (active)
same,Potency,[3],6.79 µM (active)
Oc1ccc(Cl)cc1Cc1ccccc1,Potency,[2],24.6 µM (active)
same,Potency,[3],34.7 µM (active)
CN(C)[C@@H]1C(=O)C(C(N)=O)=C(O)[C@@]2(O)C(=O)C3=C(O)c4c(O)cccc4[C@@](C)(O)[C@H]3C[C@@H]12,Potency,[2],inactive
same,Potency,[3],inactive
OCCOc1ccccc1,Potency,[2],inactive
same,Potency,[3],inactive
CCC(COC(=O)c1cc(OC)c(OC)c(OC)c1)(c1ccccc1)N(C)C (configuration not stated),Potency,[2],inactive
same,Potency,[3],inactive
CCOC(=O)C1(c2ccccc2)CCN(CCC(C#N)(c2ccccc2)c2ccccc2)CC1,Potency,[2],5.96 µM (active)
same,Potency,[3],5.96 µM (active)
CCC(=O)C(CC(C)N(C)C)(c1ccccc1)c1ccccc1 (configuration not stated),Potency,[2],34.7 µM (active)
same,Potency,[3],30.9 µM (active)
Cc1ccc(-c2nc3ccc(C)cn3c2CC(=O)N(C)C)cc1,Potency,[2],inactive
same,Potency,[3],inactive
CCN(C(C)=O)c1cccc(-c2ccnc3c(C#N)cnn23)c1,Potency,[2],inactive
CN(C)CCN(C)CCc1ccc(Cl)c(Cl)c1,Potency,[2],inactive
same,Potency,[3],inactive
Cc1ccc2c(c1)C1CN(C)CCC1N2 (configuration not stated),Potency,[2],inactive
same,Potency,[3],inactive
Cc1cc(SCc2sc(-c3ccc(C(F)(F)F)c(F)c3)nc2C)ccc1OCC(=O)O,Potency,[2],inactive
same,Potency,[3],inactive
CC[C@@H](CO)NC(=O)[C@@H]1C=C2c3cccc4[nH]cc(c34)C[C@H]2N(C)C1,Potency,[2],inactive
same,Potency,[3],inactive
O=C1CC[C@@]2(O)[C@H]3Cc4ccc(O)c5c4[C@@]2(CCN3CC2CC2)[C@H]1O5,Potency,[2],inactive
same,Potency,[3],inactive
CCC(C(N)=O)N1CCCC1=O (configuration not stated),Potency,[2],inactive
same,Potency,[3],inactive
CCN(CC)C(=O)N[C@@H]1C=C2c3cccc4[nH]cc(c34)C[C@@H]2N(C)C1,Potency,[2],inactive
CC(=O)Nc1cc([As](=O)(O)O)ccc1O,Potency,[2],inactive
same,Potency,[3],inactive
O=[N+]([O-])c1cc([As](=O)(O)O)ccc1O,Potency,[2],inactive
CC1NCCOC1c1ccccc1 (configuration not stated),Potency,[2],inactive
same,Potency,[3],inactive
CN1CCN(C(=O)O[C@H]2c3nccnc3C(=O)N2c2ccc(Cl)cn2)CC1,Potency,[2],inactive
same,Potency,[3],inactive
c1ccc2c(c1)Nc1ccccc1S2,Potency,[2],inactive
same,Potency,[3],inactive
COc1ccc(Cc2nccc3cc(OC)c(OC)cc23)cc1OC,Potency,[2],11.8 µM (active)
same,Potency,[3],5.25 µM (active)
CCN(CC)CCN1C(=O)CN=C(c2ccccc2F)c2cc(Cl)ccc21,Potency,[2],inactive
CNC(=O)N1N=C(c2ccc(N)cc2)c2cc3c(cc2CC1C)OCO3 (configuration not stated),Potency,[2],3.65 µM (active)
same,Potency,[3],2.05 µM (active)
C[C@]12CC[C@H]3[C@@H](CCC4=CC(=O)CC[C@@H]43)[C@@H]1CC[C@@H]2OC(=O)CCc1ccccc1,Potency,[3],inactive
CC(C)(C)CC(C)(C)c1ccc(O)cc1,Potency,[2],24.3 µM (active)
same,outcome,[4],inactive
same,outcome,[5],inactive
same,Potency,[6],49.4 µM (active) and 56.9 µM (active)
COc1ccc(C(=O)c2c(C)n(CCN3CCOCC3)c3ccccc23)cc1,Potency,[2],23.5 µM (active)
same,Potency,[3],18.8 µM (active)
C[C@H]1O[C@@H](O[C@H]2[C@@H](O)C[C@H](O[C@H]3[C@@H](O)C[C@H](O[C@H]4CC[C@@]5(C)[C@H](CC[C@@H]6[C@@H]5CC[C@]5(C)[C@@H](C7=CC(=O)OC7)CC[C@]65O)C4)O[C@@H]3C)O[C@@H]2C)C[C@H](O)[C@@H]1O,Potency,[2],16.8 nM (active) and 19.2 nM (active)
same,Potency,[3],42.2 nM (active) and 85.8 nM (active)
same,Potency,[7],inactive
same,outcome,[4],inactive
same,outcome,[5],inactive
CCCC(C)(COC(N)=O)COC(=O)NC(C)C (configuration not stated),Potency,[2],inactive
same,Potency,[3],inactive
CC(C)(C)NCC(O)c1cc(Cl)c(N)c(Cl)c1 (configuration not stated),Potency,[2],inactive
same,Potency,[3],inactive
O=C(NC(O)C(Cl)(Cl)Cl)NC(O)C(Cl)(Cl)Cl (configuration not stated),Potency,[2],inactive
same,Potency,[3],inactive
